VACV E9 pol inh: vaccinia E9 polymerase processive synthesis inhibitors, primary screen, biochemical, absorbance | Vaccinia virus DNA polymerase (E9) processive complex | in vitro processive DNA synthesis, absorbance read-out; stronger effect = lower value | normalized absorbance, % (no concentration beside the values) | actives 0.94% (n = 46,000) | AID 493162, 2011; in the data active = normalized absorbance mostly below about 85%, no sharp cut-off; inactive = mostly above about 86%
Starred values were filed as active, the others as inactive. This is one part of a sample in which hits are shown more often than they occur.

SMILES | VACV E9 pol inh
O=c1[nH][nH]c(=O)n1CCCc1cc2cccc3ccc4cccc1c4c32 | 63*
O=S(=O)(NCc1ccccc1)c1ccccc1F | 98
COC(=O)c1sccc1OCc1ccccc1 | 110
COc1ccc(OC)c(-c2n(C)c3ccccc3[n+]2C)c1 | 75
O=C1C(Cc2ccc(F)cc2)Sc2nc3ccccc3n21 (configuration not stated) | 92
O=S(=O)(c1ccc(F)cc1)N1CCN=C1SCc1ccc(F)cc1 | 115
CN(C)C=NC(=O)c1ccc(-c2cccs2)s1 | 80*
Oc1ccc(Br)cc1C=Nc1cc2c(cc1Br)OCCO2 | 100
Cc1cccc(C#CCN2CCCCC2)c1 | 100
C=CCn1c(CNC(=O)c2cccc(C)c2)nc2ccccc21 | 99
Clc1cccc(-n2cc(-c3ccccc3)c3c(NCC4CCCO4)ncnc32)c1 (configuration not stated) | 102
C[C@]1(O)NC([S-])=C(C#N)C(c2ccc(Cl)cc2)C1[n+]1ccccc1 (some centres not stated) | 99
Cc1ccc2oc(=O)cc(CN3CCOCC3)c2c1 | 99
CCOC(=O)c1csc(NC(=O)c2ccccc2OC)n1 | 96
N#Cc1ccc(CSc2ccc(Cl)cc2)cc1 | 100
COc1ccc2c(C)nc(/N=C(N)/N=C(\C)c3ccccc3C(=O)O)nc2c1 | 31*
O=C1NC(=S)S/C1=C\C=C\c1ccccc1 | 86*
O=C1/C(=C\Nc2ccccc2F)S(=O)(=O)N(Cc2ccc(Cl)cc2)c2ccccc21 | 100
N#Cc1c(N)n(CCN)c2nc3ccccc3nc12 | 85*
CCN(CC)CCCNc1nc2cc(OC)c(OC)cc2c2nc(-c3ccccc3)nn12 | 34*
CCCC(=O)Nc1cccc(N)c1 | 101
CN1CN=C(SCc2ccc(Cl)c(Cl)c2)NC1 | 65
Cc1c(N=Cc2cc(Br)cc(Br)c2O)cccc1C(=O)O | 45*
COC(=O)c1c(C)c(C)[nH]c(=O)c1C#N | 100
CN1C(C(=O)NC(C)(C)C)=CC(c2ccc(F)cc2)=NS1(=O)=O | 100
SMILES | VACV E9 pol inh
COc1ccc2cc3cc(C(=O)NCc4ccco4)oc3nc2c1 | 87
O=C(O)c1cccc(-c2ccc(/C=C3/SC(=O)N(c4ccccc4)C3=O)o2)c1 | 95
Cc1cc(=O)cc(C)n1-c1ccccc1 | 109
CC(=O)N1CCc2c(sc(NC(=O)C(C)C)c2C#N)C1 | 107
COc1ccc(N2Cc3cccc(C(=O)NCCC4=CCCCC4)c3C2=O)cc1 | 86
CNC(=O)CC1Nc2ccccc2NC1=O (configuration not stated) | 103
CN(C)c1ccc(C(=O)Nc2ccc(Oc3c(Cl)cccc3Cl)nc2)cc1 | 96
CCCNC(=O)Nc1ccc2c(c1)N(CC)C(=O)c1ccccc1S2 | 110
Cc1ccc(N2C(=O)c3ccc(C(=O)N(CCO)c4ccccc4)cc3C2=O)cc1C | 98
CC(C)c1ccccc1NN | 97
CN1CCN(Cc2c3ccccc3cc3ccccc23)CC1 | 88
CCN1CCN(c2ccc(Nc3ccnc4cc5ccccc5cc34)cc2)CC1 | 14*
Cc1cccc(Nc2cc(C)nc3ccccc23)c1 | 77*
CN(C)c1ccc(NC(=O)CC2SC(N)=NC2=O)cc1 (configuration not stated) | 113
NC(=O)CSc1nnc(-c2cccs2)n1-c1ccc(Cl)cc1 | 87
Cc1ccc(-n2c(=O)c3c(c4cc(C)ccc4n3C)n(CC(N)=O)c2=O)cc1 | 93
Cc1ccc(N)c(C(O)c2ccccc2)c1 (configuration not stated) | 95
O=C(Cc1ncc(C(F)(F)F)cc1Cl)Nc1ccc(N2CCOCC2)cc1 | 106
CCCNC(=O)c1ccc2ccccc2c1 | 106
CCc1ccc(NC(=O)c2cccc3c2SCCC3=O)cc1 | 92
CN(C)Cc1c2ccccc2cc2ccccc12 | 47*
CC(C)N(Cc1nc(-c2ccccc2)no1)C(=O)C1CCCCC1 | 99
O=C(Nc1cccc(Cl)c1)n1ncc2cc(Cl)ccc21 | 85
Cn1cnnc1SCC(=O)N1CC2(C)CC1CC(C)(C)C2 (configuration not stated) | 102
CCOc1ccc(C(=O)OCC(=O)N2CCCCC2)cc1 | 85
SMILES | VACV E9 pol inh
CCOc1ccc2c(c1)sc(=N)n2Cc1ccc(Cl)cc1 | 108
O=C(NCCOc1ccccc1Cc1ccccc1)c1ccc2c3c(cccc13)CC2 | 93
O=C1Nc2ccccc2/C1=C/C(=O)c1ccccc1 | 100
O=C(O)c1ccccc1-n1c(=O)c2cc3c(=O)n(-c4ccccc4C(=O)O)c(=O)c3cc2c1=O | 96
CCOc1ccccc1N(C)S(=O)(=O)c1cccc2cccnc12 | 89
CC(CCc1ccccc1)NC(=O)CSc1ncnc2ccccc12 (configuration not stated) | 100
Cc1c(C(=O)O)cc(-c2ccccc2)n1CCSCc1c(F)cccc1Cl | 82*
Clc1ncnc2c1ncn2C1CCCCO1 (configuration not stated) | 100
O=c1c(=Nc2ccc(O)cc2)c(=O)c2ccccc12 | 91
CCN(CC)S(=O)(=O)c1ccc(C(=O)Nc2nccs2)cc1 | 86*
Cc1ccc2oc(=O)c3cc(C(=O)NCCN4CCN(Cc5ccccc5)CC4)sc3c2c1 | 98
O=C(CCOc1ccccc1)Nc1nc(-c2ccccn2)cs1 | 98
CN(C)CCN(C(=O)c1ccco1)c1nc2cc3c(cc2s1)OCO3 | 61*
O=C(CSc1cccc[n+]1[O-])NCC1CCCO1 (configuration not stated) | 114
O=C1CSC(=S)N1/N=C/c1cc(Br)cc(Br)c1O | 81*
CC(C)N=Cc1c(O)[nH]c2ccccc12 | 100
Cc1ccc(OCC(=O)Nc2nc3ccccc3s2)c(C)c1 | 82
CCOc1cccc(=O)c2c(C)n(-c3ccc(OC)cc3)c(C)c12 | 98
Nc1nccc(-c2ccc(Oc3ccc(Cl)cc3)cc2Cl)n1 | 76*
O=C1C(=Nc2ccccc2)c2ccccc2N1CN1CCN(c2ccccc2)CC1 | 100
O=C(O)CCCC(=O)Nc1nc2ccccc2[nH]1 | 97
O=C(COC(=O)Cc1cccc2ccccc12)Nc1ccccc1F | 106
Clc1cc2c(c3ncccc13)OCN(CCCN1CCOCC1)C2 | 100
CCCCn1c(=N)n(CC(=O)OC)c2ccccc21 | 97
O=C1NC(=O)/C(=C\C=C\c2ccccc2)S1 | 55*
SMILES | VACV E9 pol inh
N#Cc1c(SCc2ccccc2)nc2sccn12 | 96
Cc1csc2c(N3CC(C)OC(C)C3)ncnc12 (configuration not stated) | 100
Cc1c(C)n(Cc2ccccc2)c2ccc(C(=O)OCCN3CCOCC3)cc12 | 98
S=C(NCCC1=CCCCC1)Nc1ccc2nsnc2c1 | 100
CCc1ccc(-n2c(N(C)Cc3ccccc3)nc3ccccc3c2=O)cc1 | 90
O=C(CCC(=O)c1ccccc1)NCc1ccccc1 | 67*

Bioassay records (PubChem)
